According to PubChem BioAssay AID1030 (National Center for Advancing Translational Sciences (NCATS), 2008):
Screen size: about 220,000 compounds; about 16,000 (7.3%) were called active. Another 25% or so got no clear call; they are omitted. The entries come from a sample that favours actives as a whole. A call without a number means that no potency is given here. A number with no mark means an inactive call. Calls come from the whole dose curve; as a rule, active = well fitted inhibition curve with a large enough effect (not every such curve was filed as active); inconclusive = small, poorly fitted or top-dose-only effect, or another doubt; inactive = no such curve, though single readings can be large or run the other way.

Target: Aldehyde dehydrogenase 1A1 (Homo sapiens) (UniProt P00352)
Assay: qHTS Assay for Inhibitors of Aldehyde Dehydrogenase 1 (ALDH1A1)
Conditions: Purified ALDH1A1, NADH fluorescence, propionaldehyde substrate; series mostly up to 75.3 µM
Potency is the fitted concentration of half-maximal effect.

Aldehyde dehydrogenase 1A1 (Homo sapiens), sequence (P00352 whole entry, looked up): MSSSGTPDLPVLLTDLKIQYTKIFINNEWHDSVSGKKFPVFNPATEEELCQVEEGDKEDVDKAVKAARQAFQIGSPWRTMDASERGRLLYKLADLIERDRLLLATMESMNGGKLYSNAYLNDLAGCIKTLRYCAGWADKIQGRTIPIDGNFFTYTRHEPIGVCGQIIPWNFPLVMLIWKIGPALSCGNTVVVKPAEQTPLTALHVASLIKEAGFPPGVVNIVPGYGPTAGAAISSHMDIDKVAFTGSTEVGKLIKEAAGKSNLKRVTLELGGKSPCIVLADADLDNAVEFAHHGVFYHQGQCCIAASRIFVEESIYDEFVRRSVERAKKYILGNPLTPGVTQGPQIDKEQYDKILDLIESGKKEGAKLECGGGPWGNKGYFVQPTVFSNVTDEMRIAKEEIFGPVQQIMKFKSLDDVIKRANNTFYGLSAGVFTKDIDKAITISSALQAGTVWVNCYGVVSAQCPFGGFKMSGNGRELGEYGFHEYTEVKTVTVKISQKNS

Row | Structure (SMILES) | Potency | activity, negative = inhibition
1 | CCOC(=O)N1CCN(CC(=O)Nc2cc(C)nn2-c2nc3ccccc3s2)CC1 | 15.8 µM (active) | –
2 | O=C(NC1CC1)c1ccc(-c2ccccc2)cc1 | inactive | –
3 | CC1CN(S(=O)(=O)c2ccc(C(=O)NN3CCN(C)CC3)cc2)CC(C)O1 (stereo not drawn) | inactive | –
4 | CCN1C(=O)N[C@@H](c2ccccc2)C(C(=O)OC)=C1C | – | 17.9% [at 13.5 µM]
5 | COc1cccc(N2C(=O)C3CCCN3C2c2ccc(F)cc2)c1 (stereo not drawn) | inactive | –
6 | O=C(NC1CC1)C1CCCN(C(=O)NC2CCCCC2)C1 (stereo not drawn) | inactive | –
7 | CCCCNC(=O)CCNC(=O)c1ccc(C(C)(C)C)cc1 | inactive | –
8 | O=c1[nH]c(N2CCN(Cc3ccc4c(c3)OCO4)CC2)nc2c1CCCC2 | inactive | –
9 | COc1ccccc1N1CCN(C(=O)C(=O)N/N=C/c2ccccc2F)CC1 | inactive | –
10 | O=S(=O)(NCC1CCCO1)c1cnc(Cl)c(Cl)c1 (stereo not drawn) | 3.55 µM (active) | –
11 | CNC(=O)CN1C(=O)c2ccccc2S1(=O)=O | inactive | –
12 | Cc1ccccc1OC(=O)Cn1c(C(F)(F)F)nc2ccccc21 | inactive | –
13 | Cc1cccc(C)c1NC(=O)C1(N(C(=O)c2ccccn2)c2ccc(O)cc2)CCCCC1 | inactive | –
14 | CCC(C)(C)C1CCC(=NNC(=O)c2ccc(Br)o2)CC1 (stereo not drawn) | inactive | –
15 | O=[N+]([O-])c1cccc(-c2nnc3c4ccccc4c4ccccc4n23)c1 | inactive | –
16 | CCN(CC)S(=O)(=O)c1ccc(N2CCOCC2)c(C(=O)O)c1 | inactive | –
17 | CCOC(=O)CCCNC(=O)COC(=O)c1cc(Br)c(Br)s1 | inactive | –
18 | Cc1ccccc1NC(=O)Cc1nnc(SCC(=O)N2CCN(c3ccccc3)CC2)n1C | inactive | –
19 | CCOc1cc(/C=N/O)cc(Br)c1OC | inactive | –
20 | Cc1cccc(-n2c(N)c(C(=O)N3CCN(C)CC3)sc2=S)c1 | 22.4 µM (active) | –
21 | Cc1c(C(=O)O)nnn1-c1nonc1N | inactive | –
22 | Cc1ccc(CN2CCN(Cc3ccc4ncccc4c3)CC2CCO)cc1 (stereo not drawn) | inactive | –
23 | COc1ccccc1C(=O)NN1C(=O)C2C3C=CC(O3)C2C1=O (stereo not drawn) | 20 µM (active) | –
24 | Cc1ccc(S(=O)(=O)N2CCN(C(=O)c3cccs3)CC2)cc1 | inactive | –
25 | CC(=O)c1ccc(NC(=S)NC(=O)CC(C)C)cc1 | inactive | –
26 | Cc1[nH]c2ccccc2c1CCN(Cc1cccs1)C(=S)NC(C)(C)C | inactive | –

Row | Structure (SMILES) | Potency | activity, negative = inhibition
27 | COc1ccc(CN(Cc2ccc(OC)cc2)C(=O)c2cccs2)cc1 | 8.91 µM (active) | –
28 | O=C(Nc1cc(Cl)cc(Cl)c1)C(NCCCO)c1ccccc1 (stereo not drawn) | 1.26 µM (active) | –
29 | O=C(Nc1cccc2cccnc12)c1cccc(N2C(=O)CCC2=O)c1 | inactive | –
30 | O=C(O)CCSc1nnc(-c2ccccc2)n1-c1ccccc1 | inactive | –
31 | CN(C)S(=O)(=O)c1ccc(NC(=O)N2CCOCC2)cc1 | inactive | –
32 | Cc1onc(C(=O)NN)c1-c1csc(COc2ccccc2)n1 | inactive | –
33 | Cc1ccc(C2NC(=S)NC3=C2N2CCC3CC2)cc1 (stereo not drawn) | 8.91 µM (active) | –
34 | CCN1CCN(C(=O)CN(C)S(=O)(=O)c2ccc3ccccc3c2)CC1 | inactive | –
35 | Fc1ccc(CNCc2ccc(Br)cc2)cc1 | inactive | –
36 | COc1ccc(/C=C/C(=O)c2ccc(NS(=O)(=O)c3ccc(C)cc3)cc2)cc1O | inactive | –
37 | COc1ccc(N(C(=O)c2cccnc2)S(=O)(=O)c2ccc3c(c2)n(C)c(=O)n3C)cc1 | inactive | –
38 | Cc1ccc(NC(=O)c2csc3c2CCCC3)cc1 | 20 µM (active) | –
39 | COc1ccc(-c2csc(NC(=O)COC(=O)Cc3ccc(Cl)cc3Cl)n2)cc1 | inactive | –
40 | C/C(=N\OC(=O)c1ccccc1)c1c(C)nc2cc(C)ccn12 | inactive | –
41 | Oc1oc(-c2ccccc2Br)nc1/C=N/c1ccccn1 | 11.2 µM (active) | –
42 | C=C(C)COc1ccc(-c2nc(N)ncc2-c2ccccc2OC)c(O)c1 | inactive | –
43 | Cc1nc([N+](=O)[O-])c(NCCCO)n1Cc1ccccc1 | inactive | –
44 | Fc1cc(Br)ccc1NC(=S)Nc1cccnc1 | inactive | –
45 | O=C(CSc1nnc2scc(-c3ccc(F)cc3)n12)NCc1ccco1 | inactive | –
46 | COc1ccccc1-n1c(CNC(=O)c2ccccc2)nnc1SCC(=O)Nc1nnc(C)s1 | inactive | –
47 | CCOC(=O)CN1CCC(c2ccccc2)CC1 | inactive | –
48 | CCC(C(=O)Nc1ccc(C(C)C)cc1)c1ccccc1 (stereo not drawn) | inactive | –
49 | Cc1c(O)c(Br)c(C)c(O)c1Br (tested in a mixture with another compound) | 1.12 µM (active) | –
50 | Cc1cccc(COc2ccccc2/C=N/Nc2ccc([N+](=O)[O-])cc2)c1 | inactive | –
51 | COC(=O)c1cc(C(=O)CSc2nc(C)cc(C)n2)ccc1O | inactive | –
52 | CCOc1cc(/C=C2/C(=N)N3OC(C)=CC3=NC2=O)ccc1OC | inactive | –

Row | Structure (SMILES) | Potency | activity, negative = inhibition
53 | O=C(CSc1ccccn1)Nc1nc2c(ccc3ccccc32)s1 | inactive | –
54 | O=c1c(O)c(Br)ccc2c(Br)c(O)c(O)c(O)c12 | 8.91 µM (active) | –
55 | C=CC1(C)CC(=O)C2(O)C(C)(O1)C(OC(C)=O)C(O)C1C(C)(C)CCC(O)C12C (stereo not drawn) | inactive | –
56 | CCN1C(=O)N[C@@H](CCc2ccccc2)C(C(=O)OC)=C1C | – | 5.7% [at 13.5 µM]
57 | O=C(NCC1CCN(Cc2ccccc2Cl)CC1)Nc1cccc(Cl)c1 | inactive | –
58 | CSc1nnc(SCc2nc3sc(C(=O)O)c(C)c3c(=O)[nH]2)s1 | 7.08 µM (active) | –
59 | COc1cccc(OC)c1C(=O)Nc1nnc(C(C)C)s1 | 7.08 µM (active) | –
60 | CCn1c(SCC(=O)NCc2ccco2)nnc1-c1ccc(N)cc1 | inactive | –
61 | O=C(COc1ccccc1)Nc1ccc(N2CCN(C(=O)c3cccs3)CC2)cc1 | inactive | –
62 | CCN(c1ccccc1)S(=O)(=O)c1cccc(C(=O)O)c1 | inactive | –
63 | O=C(Cn1c2[n+](c3ccc(C(F)(F)F)cc31)CCCCC2)Nc1c(F)cccc1F | inactive | –
64 | COC(=O)c1ccc(CN2CCC(CO)(Cc3ccc(OC)cc3)CC2)cc1 | inactive | –
65 | CCn1c(COc2c(C)cccc2C)nnc1SCc1nc2ccccc2c(=O)[nH]1 | inactive | –
66 | CCc1ccc(Oc2nc([N+](=O)[O-])nn2C)cc1 | inactive | –
67 | Cc1cc(C(=O)CCl)c(C)n1CC1COc2ccccc2O1 (stereo not drawn) | 0.251 µM (active) | –
68 | N=c1c2c3c(sc2ncn1N)CCCC3 | inactive | –
69 | Cc1cccc(C(=O)Nc2ccccc2C(=O)NCc2cccnc2)c1 | inactive | –
70 | Cc1nn(-c2ccccc2)c2c1C(c1ccc(F)cc1)C(C#N)=C(N)O2 (stereo not drawn) | 3.55 µM (active) | –
71 | O=C(CO/N=C/c1ccccc1OC(F)F)NC1CCCC1 | inactive | –
72 | CCCCC/C=C\C/C=C\CCCCCCCCCC(=O)O | inactive | –
73 | CC(=O)Nc1ccccc1NC(=O)c1cc(C)cc(C)c1 | inactive | –
74 | COc1cc([C@H](Cc2ccccc2)NC(C)=O)oc(=O)c1 | inactive | –
75 | COc1ccc(CCN(C)CCN2C(=O)c3ccccc3C2=O)cc1OC | inactive | –
76 | C/C(=N/OC(=O)c1cccc(C(F)(F)F)c1)c1cnccn1 | inactive | –
77 | COC(=O)[C@@H]1CC[C@H](C)[C@@H](c2ccc(C)cc2)N1C(=O)c1ccc(/C=N/O[C@H](C)c2cn([C@@H]3COC[C@H]3O)nn2)cc1 | inactive | –
78 | CCC(=O)Nc1ccc(Nc2nc(Cl)nc(Nc3ccc(NC(=O)CC)cc3)n2)cc1 | inactive | –

Row | Structure (SMILES) | Potency | activity, negative = inhibition
79 | CCSc1ccccc1C(=O)Nc1ccc2c(c1)OCO2 | inactive | –
80 | c1ccc(COc2ccccc2CNCc2cccnc2)cc1 | 17.8 µM (active) | –
81 | COc1ccc(/C=N/NC(=O)c2ccccc2)cc1OS(=O)(=O)c1ccccc1 | 14.1 µM (active) | –
82 | CCC1CCCCN1C(=O)CSc1nc2c(c(=O)n(C)c(=O)n2C)n1C (stereo not drawn) | 12.6 µM (active) | –
83 | Cn1nnnc1SCC(=O)Nc1nc2ccccc2s1 | inactive | –
84 | CCOC(=O)c1c(C)[nH]c(C(=O)COc2ccc3c(c2)OCO3)c1C | inactive | –
85 | c1nnc2c3c4c(sc3ncn12)CCC4 | inactive | –
86 | Cc1cc(-c2n[nH]c(=S)n2/N=C/C(Br)=C/c2ccccc2)n[nH]1 | 17.8 µM (active) | –
87 | Cc1ccc(S(=O)(=O)NCCc2nnc3ccc(SCc4cccnc4)nn23)cc1 | inactive | –
88 | O=C(Nc1ccc(F)cc1)N1CCN(c2ccc(F)cc2)CC1 | inactive | –
89 | Cc1ccccc1-n1nnnc1SCCCC(=O)c1ccc(F)cc1 | 0.0794 µM (active) | –
90 | COc1ccc(C(=O)Nc2ccc3c(c2)OCO3)cc1OC | inactive | –
91 | O=C(COC(=O)c1ccccc1)Nc1cccc(S(=O)(=O)N2CCOCC2)c1 | inactive | –
92 | O=C(Nc1ccc(Cl)cc1)Nc1ccc(Oc2cccnc2)nc1 | inactive | –
93 | O=C(CN1CCOCC1)Nc1ccccc1 | inactive | –
94 | CCN(CC)C(=O)N(CC)Cc1ccccc1 | inactive | –
95 | O=C(c1ccc(N2CCOCC2)c([N+](=O)[O-])c1)N1CCN(S(=O)(=O)c2cccs2)CC1 | inactive | –
96 | COc1ccc(C(C)=O)cc1COC(=O)Cn1cnc2ccccc2c1=O | 20 µM (active) | –
97 | CCCc1cc(-c2n[nH]c(=S)n2CC)c2ccccc2n1 | inactive | –
98 | Cc1cccc(-n2cc(CN3CCN(C(=O)c4ncn[nH]4)CC3)c(-c3cccc(F)c3)n2)c1 | inactive | –
99 | CNC(=O)C(=O)N/N=C/c1ccccn1 | inactive | –
100 | COc1ccc(S(=O)(=O)N2CCC(C(=O)OCC(=O)c3ccccc3)CC2)cc1[N+](=O)[O-] | inactive | –
101 | Cc1ccc(NC(=O)c2ccc(Oc3ncccn3)cc2)cc1 | inactive | –
102 | COc1ccc(N2C(=O)CC(SC(C)C)C2=O)cc1 (stereo not drawn) | inactive | –
103 | CCc1ccc(Oc2coc3cc(OC(=O)c4cc5ccccc5oc4=O)ccc3c2=O)cc1 | inactive | –
